# Reference: PubChem BioAssay
# Active and inactive are the calls of the source.
# Assays:
# [1] = system: Plasmodium falciparum Sir2 (PF13_0152, Sir2A); assay: Plasmodium falciparum Sir2A binding compounds – biochemical, small-molecule microarray, 635 nm fluorescence, primary screen (AID 1098); conditions: fluorescence 635 nm, higher = more signal;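 further: score merges spot fluorescence intensity with its signal-to-noise ratio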
# [2] = probe aDKK1 binding to arrayed compounds – biochemical, biotinylated probe, 635/667 nm fluorescence, primary screen (AID 1099); conditions: small-molecule microarray, higher = more signal;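 further: score merges 667nm spot fluorescence with signal to noise across triplicate slides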
# [3] = probe aCHRDL2 binding to arrayed compounds – biochemical, biotinylated probe, 635/667 nm fluorescence, primary screen (AID 1100); conditions: small-molecule microarray, higher = more signal
# [4] = change in splice reporter luminescence, either direction, cell-based, HEK293, spliceosome inhibition project, primary screen (AID 1101); conditions: HEK293 splicing luciferase reporter, 24 h, higher = more signal, called active from +8 up or from −8 down;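 further: HEK293 cells carrying a splicing-competent luciferase reporter gene; test concentration not given here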
# [5] = molecular target: Fibroblast growth factor 10 (Homo sapiens) (UniProt O15520); assay: compounds binding fibroblast growth factor 10 – biochemical, small-molecule microarray, 635 nm fluorescence, primary screen (AID 1102); conditions: FGF10 binding, fluorescence 635 nm, higher = more signal
# [6] = system: glycogen synthase kinase-3 (GSK3A per assay name; protocol says GSK3B); assay: compounds binding glycogen synthase kinase-3 – biochemical, small-molecule microarray, 635 nm fluorescence, GSK3A, primary screen (AID 1103); conditions: fluorescence 635 nm, higher = more signal; further: the record names both GSK3A and GSK3B
# [7] = molecular target: Epidermal growth factor receptor (Homo sapiens) (UniProt P00533); assay: compounds binding epidermal growth factor receptor – biochemical, small-molecule microarray, 635 nm fluorescence, primary screen (AID 1104); conditions: EGFR binding, higher = more signal;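 further: score merges 667 nm emission intensity with spot signal to noise over triplicate slides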
# [8] = molecular target: Follistatin-related protein 3 (Homo sapiens) (UniProt O95633); assay: compounds binding follistatin-related protein 3 – biochemical, small-molecule microarray, 635 nm fluorescence, primary screen (AID 1105); conditions: FSTL3 binding, higher = more signal;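 further: score merges emission near 667 nm and signal to noise per printed spot across three slides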
# [9] = molecular target: Dickkopf-related protein 1 (Homo sapiens) (UniProt O94907); assay: small molecules binding DKK1 protein – biochemical, small-molecule microarray, 635 nm fluorescence scan, primary screen (AID 1106); conditions: higher = more signal;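 further: score merges emission near 667 nm with signal to noise over three replicate slides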
# [10] = system: Inhibin beta A chain (activin A); assay: small molecules binding activin A – biochemical, small-molecule microarray, 635 nm fluorescence scan, primary screen (AID 1107); conditions: INHBA, higher = more signal;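 further: mouse activin A protein probed at 4.33 µg/mL on printed slides; score merges bound-protein fluorescence near 667 nm with spot signal-to-noise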
# [11] = system: Human papillomavirus type 1a protein E7 (residues 44-93); assay: small molecules binding HPV E7 44-93 – biochemical, small-molecule microarray, residues 44-93, 635 nm fluorescence, primary screen (AID 1108); conditions: fluorescence 635 nm, higher = more signal;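 further: E7 fragment applied at 1 µg/mL in TBST for 1 h at 4 C; score combines spot fluorescence with its signal to noise ratio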
# [12] = hepatitis C replication reporter changes, two-sided – Huh7 cells, luciferase reporter, HCV replication inhibitor project, primary screen (AID 1109); conditions: Huh7 HCV replicon luciferase reporter, 48 h; higher = more signal;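 further: huh7 hepatoma cells harbouring a luciferase neomycin HCV replicon reporter; luciferase luminescence as measure of HCV replicon replication; test concentration not given here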
# [13] = molecular target: Left-right determination factor 2 (Homo sapiens) (UniProt O00292); assay: small molecules binding LEFTY2 protein – biochemical, small-molecule microarray, 635 nm fluorescence scan, primary screen (AID 1110); conditions: higher = more signal
# [14] = molecular target: Calmodulin-1 (Homo sapiens) (UniProt P0DP23); assay: small molecules binding calmodulin-1 with EGTA – biochemical, small-molecule microarray, Cy5-labelled CALM1, profiling panel (AID 1111); conditions: Cy5-CALM1 binding fluorescence, higher = more signal;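 further: labelled calmodulin applied in Tris saline Tween buffer holding calcium plus EGTA and DTT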
# [15] = molecular target: Calmodulin-1 (Homo sapiens) (UniProt P0DP23); assay: small molecules binding Ca-loaded calmodulin-1 – biochemical, small-molecule microarray, Cy5-labelled CALM1, plus calcium, artefact control for SMM control-protein annotation, profiling panel (AID 1112); conditions: Cy5-CALM1 binding fluorescence, higher = more signal;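 further: score merges spot fluorescence with signal to noise from triplicate slides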
# [16] = probe aWnt5a binding to arrayed compounds – biochemical, biotinylated probe, 635/667 nm fluorescence, primary screen (AID 1113); conditions: small-molecule microarray, higher = more signal;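 further: score merges 667 nm fluorescence intensity with signal-to-noise per printed feature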
# [17] = probe aShh binding to arrayed compounds – biochemical, biotinylated probe, 635/667 nm fluorescence, primary screen (AID 1114); conditions: small-molecule microarray, higher = more signal;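 further: probe is biotin-labelled aShh protein from a stem cell growth factor screen; measures binding of labelled protein to compounds printed on the slide; score merges feature fluorescence at 667 nm with signal-to-noise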
# [18] = probe aNog binding to arrayed compounds – biochemical, biotinylated probe, 635/667 nm fluorescence, primary screen (AID 1115); conditions: small-molecule microarray, higher = more signal;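 further: probe is biotinylated aNog protein used at 0.15 µg/mL for 1 h at 4 C; z-score combines 667 nm fluorescence of each spot with its signal to noise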
# [19] = molecular target: Torsin-1A-interacting protein 1 (Homo sapiens) (UniProt Q5JTV8); assay: compound microarray binding of lysate hLAP1 – cell lysate, small-molecule microarray, COS7 lysate, 635/667 nm fluorescence, primary screen (AID 1116); conditions: 635 nm fluorescence, higher = more signal
# [20] = molecular target: Alpha-bungarotoxin (Bungarus multicinctus) (UniProt P60615); assay: compounds binding labelled alpha-BTX control protein – biochemical, small-molecule microarray, Alexa647 label, 635/667 nm fluorescence, artefact control for SMM control protein annotation, profiling panel (AID 1117); conditions: alpha-BTX-A647 binding fluorescence, higher = more signal
# Alpha-bungarotoxin (Bungarus multicinctus), sequence (P60615 whole entry, looked up): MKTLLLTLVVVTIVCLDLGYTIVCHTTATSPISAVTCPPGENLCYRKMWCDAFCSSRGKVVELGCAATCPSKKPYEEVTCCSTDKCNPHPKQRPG
# Torsin-1A-interacting protein 1 (Homo sapiens), sequence (Q5JTV8 whole entry, looked up): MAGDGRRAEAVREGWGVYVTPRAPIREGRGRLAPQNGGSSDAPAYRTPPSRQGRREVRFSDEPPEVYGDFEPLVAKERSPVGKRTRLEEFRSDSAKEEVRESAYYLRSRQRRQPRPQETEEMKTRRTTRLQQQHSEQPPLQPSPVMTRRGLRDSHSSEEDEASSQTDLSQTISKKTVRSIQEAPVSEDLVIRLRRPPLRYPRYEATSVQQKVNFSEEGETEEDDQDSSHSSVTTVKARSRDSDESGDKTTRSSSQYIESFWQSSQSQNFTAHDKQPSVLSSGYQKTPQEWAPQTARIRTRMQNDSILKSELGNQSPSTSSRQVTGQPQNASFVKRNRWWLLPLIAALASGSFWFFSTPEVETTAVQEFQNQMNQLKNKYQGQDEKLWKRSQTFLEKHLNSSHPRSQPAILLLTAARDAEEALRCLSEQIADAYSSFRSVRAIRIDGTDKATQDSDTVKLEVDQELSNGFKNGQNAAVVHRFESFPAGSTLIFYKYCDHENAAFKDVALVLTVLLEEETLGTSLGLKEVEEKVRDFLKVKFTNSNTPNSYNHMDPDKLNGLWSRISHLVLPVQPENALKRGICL
# Fibroblast growth factor 10 (Homo sapiens), sequence (O15520 whole entry, looked up): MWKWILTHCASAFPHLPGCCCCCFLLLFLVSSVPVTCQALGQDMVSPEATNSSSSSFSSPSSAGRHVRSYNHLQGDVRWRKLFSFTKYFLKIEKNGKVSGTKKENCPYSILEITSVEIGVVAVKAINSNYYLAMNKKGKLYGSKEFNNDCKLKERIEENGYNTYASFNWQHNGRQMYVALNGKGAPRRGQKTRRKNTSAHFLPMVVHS
# Dickkopf-related protein 1 (Homo sapiens), sequence (O94907 whole entry, looked up): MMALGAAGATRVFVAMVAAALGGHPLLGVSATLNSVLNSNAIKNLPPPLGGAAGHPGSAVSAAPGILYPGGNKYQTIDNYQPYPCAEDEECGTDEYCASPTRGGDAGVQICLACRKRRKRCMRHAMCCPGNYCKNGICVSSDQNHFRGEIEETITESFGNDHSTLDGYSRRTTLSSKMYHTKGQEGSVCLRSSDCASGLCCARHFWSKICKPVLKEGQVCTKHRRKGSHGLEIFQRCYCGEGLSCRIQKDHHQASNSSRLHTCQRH
# Left-right determination factor 2 (Homo sapiens), sequence (O00292 whole entry, looked up): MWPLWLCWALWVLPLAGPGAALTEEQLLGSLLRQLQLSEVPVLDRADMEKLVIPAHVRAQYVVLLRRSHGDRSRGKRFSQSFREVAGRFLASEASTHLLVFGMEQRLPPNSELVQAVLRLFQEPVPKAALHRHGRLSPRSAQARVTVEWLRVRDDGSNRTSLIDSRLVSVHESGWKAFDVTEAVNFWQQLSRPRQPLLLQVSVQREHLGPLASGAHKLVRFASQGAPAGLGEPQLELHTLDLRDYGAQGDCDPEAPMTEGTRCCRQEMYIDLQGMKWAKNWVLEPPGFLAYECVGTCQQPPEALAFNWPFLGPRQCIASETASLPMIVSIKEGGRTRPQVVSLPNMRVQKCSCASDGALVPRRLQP
# Follistatin-related protein 3 (Homo sapiens), sequence (O95633 whole entry, looked up): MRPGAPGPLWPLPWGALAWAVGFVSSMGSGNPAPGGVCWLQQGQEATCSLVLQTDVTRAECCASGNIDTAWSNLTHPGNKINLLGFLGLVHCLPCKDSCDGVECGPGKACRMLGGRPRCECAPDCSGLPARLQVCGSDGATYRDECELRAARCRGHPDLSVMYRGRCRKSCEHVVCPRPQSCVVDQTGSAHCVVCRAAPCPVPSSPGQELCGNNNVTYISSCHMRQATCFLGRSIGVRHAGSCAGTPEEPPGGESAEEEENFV
# Epidermal growth factor receptor (Homo sapiens), sequence (P00533 whole entry, looked up): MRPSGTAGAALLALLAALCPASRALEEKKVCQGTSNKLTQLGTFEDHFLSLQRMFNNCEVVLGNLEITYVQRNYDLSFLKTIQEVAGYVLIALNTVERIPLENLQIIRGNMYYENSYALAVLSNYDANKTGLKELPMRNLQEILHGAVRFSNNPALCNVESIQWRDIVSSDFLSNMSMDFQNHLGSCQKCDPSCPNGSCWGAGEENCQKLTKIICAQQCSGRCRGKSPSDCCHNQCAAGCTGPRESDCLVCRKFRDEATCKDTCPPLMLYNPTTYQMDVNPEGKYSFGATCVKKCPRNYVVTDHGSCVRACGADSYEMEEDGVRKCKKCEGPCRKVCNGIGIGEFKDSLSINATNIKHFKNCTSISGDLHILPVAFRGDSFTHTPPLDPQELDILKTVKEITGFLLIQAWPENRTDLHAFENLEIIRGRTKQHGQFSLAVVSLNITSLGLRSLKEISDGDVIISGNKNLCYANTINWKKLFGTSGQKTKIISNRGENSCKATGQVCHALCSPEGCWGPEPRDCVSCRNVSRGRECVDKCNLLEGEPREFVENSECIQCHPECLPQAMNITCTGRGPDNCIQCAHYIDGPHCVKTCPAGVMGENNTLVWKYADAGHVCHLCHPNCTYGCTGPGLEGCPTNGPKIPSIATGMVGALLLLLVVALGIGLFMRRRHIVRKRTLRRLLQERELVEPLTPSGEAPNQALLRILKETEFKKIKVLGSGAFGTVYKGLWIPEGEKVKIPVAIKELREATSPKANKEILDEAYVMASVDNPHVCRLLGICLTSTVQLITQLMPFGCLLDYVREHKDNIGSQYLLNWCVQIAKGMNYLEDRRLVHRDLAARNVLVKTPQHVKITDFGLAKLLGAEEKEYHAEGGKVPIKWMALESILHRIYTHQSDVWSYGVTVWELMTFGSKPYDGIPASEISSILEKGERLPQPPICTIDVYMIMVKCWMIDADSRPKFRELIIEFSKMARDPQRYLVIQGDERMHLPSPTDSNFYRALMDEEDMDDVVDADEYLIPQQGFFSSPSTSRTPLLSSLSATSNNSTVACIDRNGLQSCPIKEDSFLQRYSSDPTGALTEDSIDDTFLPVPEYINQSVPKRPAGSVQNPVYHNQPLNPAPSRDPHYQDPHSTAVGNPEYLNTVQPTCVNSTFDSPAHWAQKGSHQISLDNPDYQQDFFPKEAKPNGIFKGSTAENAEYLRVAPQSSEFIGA
Structure (SMILES),composite z-score [1],composite z-score [2],composite z-score [3],z-score [4],composite z-score [5],composite z-score [6],composite z-score [7],composite z-score [8],composite z-score [9],composite z-score [10],composite z-score [11],z-score [12],composite z-score [13],composite z-score [14],composite z-score [15],composite z-score [16],composite z-score [17],composite z-score [18],composite z-score [19],composite z-score [20]
CCc1cc2c(nc1CC)CCN(CCC(C)=NOC[C@@H](O)[C@H]1O[C@@H]3OC(C)(C)O[C@@H]3[C@H]1O)C2,0.569,-0.54,-0.32,-0.173 (inactive),0.123,0.175,0.352,0.285,0.453,0.963,0.176,-1.59,0.317,1.68,0.0363,-0.0607,-0.16,-0.238,0.455,0.677
COc1ccc([Si](C)(C)[C@@H]2[C@@H](CCO)O[C@]3(C(=O)N(Cc4ccc(NC(C)=O)cc4)c4ccccc43)[C@H]2C)cc1,1.23,-0.173,0.0018,-2.27 (inactive),0.779,1.28,1.28,0.951,-0.0026,0.387,1.43,-5.21,0.621,1.07,0.521,0.0136,0.441,0.715,0.802,1.21
C[C@@H]1C=CCC(=O)OC[C@H](C)C(=O)OC[C@H]2O[C@H]1C=C[C@H]2O,0.128,-0.439,-0.833,1.17 (inactive),0.678,0.387,0.339,0.808,0.545,-0.181,0.0717,-2.33,0.71,-0.239,-1.16,-0.228,-0.0793,-0.278,-0.0644,-0.108
CCCCC(=C=CC[C@H](O)c1ccccc1OCCO)C[C@H](O)COCc1ccccc1,1.45,-0.001,0.309,-0.139 (inactive),0.0624,-0.285,-0.792,-0.349,-0.355,0.778,-0.156,-1.92,-0.233,1.22,0.768,-0.124,-0.138,0,1.65,1.04
CC(C)[C@@H](OCc1ccccc1)[C@H](C)C=NO[C@H](C)c1cn([C@H](CO)Cc2ccccc2)nn1,0.45,-0.25,-0.566,-0.652 (inactive),0.503,0.562,0.173,0.474,0.804,-0.172,0.639,-2.09,0.521,-0.211,-0.669,-0.156,-0.0709,-0.216,0.113,0.263
CCOC(=O)C[C@H]1[C@H](OC(=O)c2cc3ccccc3oc2=O)[C@@H](NC(=O)c2ccc3ccccc3n2)c2cc(OCCCO)ccc2N1C(=O)c1ccccc1,0.564,0.414,-0.0652,-0.38 (inactive),1.4,0.439,0.344,0.948,1.04,0.513,0.15,-1.4,0.473,0.218,0.179,0.0374,-0.138,0.108,1.12,0.593
CC(=O)OC[C@H]1O[C@@H](ON=C(C)CCN2CCc3nc(-c4ccccc4)c(-c4ccccc4)cc3C2)[C@H](OC(C)=O)[C@@H](OC(C)=O)[C@@H]1OC(C)=O,0.625,-0.119,-0.413,0.522 (inactive),0.917,1.22,0.525,0.979,0.525,-0.0877,1.32,-2.07,0.687,0.328,-0.697,0.0215,-0.0362,-0.295,0.358,0.74
C=CCNC(=O)[C@H]1[C@@H]2C(=O)O[C@@H](c3ccccc3)[C@@H](c3ccccc3)N2[C@@H](c2ccc(O)cc2)[C@]12C(=O)N(C(=O)OCCOC)c1ccc(C#CC3=CCCCC3)cc12,1.79,0.298,0.263,-0.75 (inactive),0.966,1.32,0.205,0.969,0.23,1.34,1.04,-0.812,0.879,1.64,0.566,0.523,1.92,2.64,2.09,1.79
